From PubChem BioAssay (NCATS)
Activity calls are given as the source filed them. The call rests on the fitted dose curve; in most records, active means well fitted curve in the direction sought with a large enough effect; inconclusive means small, poorly fitted or top-dose-only effect, or another doubt; inactive means no such curve, though single readings can be large or run the other way.

molecular target: Guanine nucleotide-binding protein G(i) subunit alpha-1 (Homo sapiens) (UniProt P63096); assay: qHTS Assay for Inhibitors of RGS12 GoLoco Motif Activity (Green Fluorophore) (AID 879); conditions: Galphai1/FITC-RGS12 GoLoco peptide, fluorescence polarization; series mostly up to 57.1 µM;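 further: negative values mean loss of peptide binding seen as reduced polarization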
Sequence (P63096 whole entry, looked up): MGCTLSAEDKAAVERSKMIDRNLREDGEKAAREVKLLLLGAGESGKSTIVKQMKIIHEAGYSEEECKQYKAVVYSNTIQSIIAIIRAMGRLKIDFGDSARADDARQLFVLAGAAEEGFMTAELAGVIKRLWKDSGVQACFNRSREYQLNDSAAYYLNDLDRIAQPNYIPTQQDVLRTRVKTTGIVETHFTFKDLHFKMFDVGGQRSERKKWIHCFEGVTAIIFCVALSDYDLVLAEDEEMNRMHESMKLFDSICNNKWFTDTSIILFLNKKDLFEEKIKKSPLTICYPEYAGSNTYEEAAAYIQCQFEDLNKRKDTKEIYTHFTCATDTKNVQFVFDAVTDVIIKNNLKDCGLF
Description: Assay Overview: NIH Molecular Libraries Screening Centers Network [MLSCN] NIH Chemical Genomics Center [NCGC] MLSCN Grant: NS053754-01 Assay Provider: Siderovski, David P, University of North Carolina at Chapel Hill G-protein-coupled receptors (GPCRs) are major targets for drug discovery. The regulator of G-protein signaling (RGS)-protein family has important roles in GPCR signal transduction. RGS proteins contain a conserved RGS-box, which is often accompanied by other signaling regulatory elements. RGS proteins accelerate the deactivation of G proteins to reduce GPCR signaling; however, some also have an effector function and transmit signals. Combining GPCR agonists with RGS inhibitors should potentiate responses, and could markedly increase the agonist's regional specificity. The diversity of RGS proteins with highly localized and dynamically regulated distributions in brain makes them attractive targets for pharmacotherapy of central nervous system disorders. […] A complex of Gai1 and fluorescently labeled G-alpha-binding peptide (the "GoLoco motif") derived from RGS12 is incubated with library members. Inhibitors of the binding are detected by a decrease in the fluorescence polarization (FP) of the fluorophore. Protein was supplied by Prof. David Siderovski, University of North Carolina at Chapel Hill.
Assay Protocol: Reagents/Controls: Assay Buffer: 10 mM Tris-HCl, 150 mM NaCl, 0.1 mM GDP (prepared fresh), and 0.05% NP40 at pH 7.5. […] 10 nM FITC labeled peptide/50 nM protein in columns 1, 2, 5 - 48. Titration of unlabeled peptide control ([H][…][NH2], custom synthesized and HPLC-purified by Tufts University Core Facility) from 10 mM, then 1:2 dilution, 16-point in duplicate, pin-transferred to column 2, rows 1 to 32. Column 1 is neutral. FITC-labeled RGS12-GoLoco peptide was custom-synthesized and HPLC-purified by Michael Berne of Tufts University Assay Steps. Four uL of reagents were dispensed to 1536-well Greiner black solid-bottom plates. Compounds and controls (23 nL) were transferred via Kalypsys PinTool. The plates were incubated for 10 min at room temperature, and then read on ViewLux (Perkin-Elmer) High-throughput CCD imager using FITC polarization filter sets for the fluorescein-labeled decapeptide probe.During dispense, reagent bottles were kept submerged into 4 deg C water bath and all liquid lines were covered with aluminum foil to minimize probe and protein degradation. All screening operations were performed on a Kalypsys robotic system (Kalypsys, Inc., San Diego, CA) containing one RX-130 and two RX-90 anthropomorphic robotic arms.

SMILES | outcome
CC(C)(C)c1o[nH]c(=O)c1C[C@H](N)C(=O)O | inactive
O=C(Cc1ccc(Cl)c(Cl)c1)N1CCCC[C@H]1CN1CCCC1 | inactive
Oc1ccc2c3c1O[C@H]1c4oc5ccccc5c4C[C@]4(O)[C@H](C2)N(CC2CC2)CC[C@@]314 | inactive
N[C@H](C(=O)O)c1cc(=O)[nH]o1 | inactive
C=CCN1CC[C@@]23c4c5ccc(O)c4O[C@H]2/C(=N\N=C2/CC[C@@]4(O)[C@H]6Cc7ccc(O)c8c7[C@@]4(CCN6CC=C)[C@@H]2O8)CC[C@]3(O)[C@@H]1C5 | inactive
Oc1ccc2c3c1O[C@H]1c4[nH]c5ccccc5c4C[C@]4(O)[C@H](C2)N(CC2CC2)CC[C@@]314 | inactive
C/C(O)=C(/C#N)C(=O)Nc1cc(Br)ccc1Br | inactive
CC(C)[C@@]1(NC(=O)[C@@H]2C[C@H]3c4cccc5[nH]cc(c45)C[C@@H]3N(C)C2)O[C@@]2(O)[C@H]3CCCN3C(=O)[C@H](Cc3ccccc3)N2C1=O | inactive
N[C@H](CP(=O)(O)O)C(=O)O | inactive
COc1cc(CCN)ccc1O | inactive
CN(C(=O)Cc1ccc(Cl)c(Cl)c1)[C@@H](CN1CCCC1)c1cccc(OCC(=O)O)c1 | inactive
CN1C(=O)CCS(=O)(=O)[C@H]1c1ccc(Cl)cc1 | inactive
C=C(C)[C@H]1CN[C@H](C(=O)O)[C@@H]1CC(=O)O | inactive
C[C@H](N)Cc1cnc[nH]1 | inactive
O=C1NCN(c2ccccc2)C12CCN(C[C@H]1COc3ccccc3O1)CC2 | inactive
CP(=O)(O)CCCN | inactive
CN1CC[C@@]23CCCC[C@@H]2[C@@H]1Cc1ccc(O)cc13 | inactive
COc1ccc(-n2nc(C(F)(F)F)cc2-c2ccc(Cl)cc2)cc1 | inactive
c1ccc2c(c1)OC[C@@H](C1=NCCN1)O2 | inactive
COc1ccc2[nH]cc(CCN(C)C)c2c1 | inactive

SMILES | outcome
N[C@@]1(C(=O)O)CC[C@H](C(=O)O)C1 | inactive
CCOC(=O)c1ncn2c1[C@H]1CCCN1C(=O)c1cc(OC)ccc1-2 | inactive
C=CCN1CCC2(C)c3cc(O)ccc3C[C@H]1[C@H]2C | inactive
C[C@H](N)Cc1c[nH]c2ccc(OCc3cccs3)cc12 | inactive
N[C@H](CCCCCP(=O)(O)O)C(=O)O | inactive
N#CC(C#N)=Cc1ccc([N+](=O)[O-])c(O)c1 | inactive
COC(=O)N1CCN(C(=O)Cc2ccc(Cl)c(Cl)c2)[C@H](CN2CCCC2)C1 | inactive
N[C@@H](Cn1cc(I)c(=O)[nH]c1=O)C(=O)O | inactive
CN1[C@@H]2CC[C@H]1CC(O[C@@H](c1ccccc1)c1ccc(Cl)cc1)C2 (stereo not given in full) | inactive
NC[C@H](CP(=O)(O)O)c1ccc(Cl)cc1 | inactive
C[C@H](N)Cc1c[nH]c2ccc(O)cc12 | inactive
CC[C@]1(C2=NCCN2)Cc2ccccc2O1 | inactive
COc1ccc(CCN)cc1O | inactive
COC(=O)c1cc2c(cn1)[nH]c1ccccc12 | inactive
C[C@@H](Cc1ccc(OCC(=O)O)cc1)NC[C@H](O)c1cccc(Cl)c1 | inactive
Cc1o[nH]c(=O)c1C[C@H](N)C(=O)O | inactive
CN1CCN(c2ccc3ccccc3n2)CC1 | inactive
COc1ccc(CNC(=O)/C=C\c2ccc3[nH]cc(CCN(C)C)c3c2)cc1 | inactive
CNc1ccc2oc(C[C@H]3O[C@]4(CC[C@H]3C)O[C@H]([C@H](C)C(=O)c3ccc[nH]3)[C@H](C)C[C@H]4C)nc2c1C(=O)O | inactive
O=C1CC[C@@]2(O)[C@H]3Cc4ccc(O)c5c4[C@@]2(CCN3CC2CC2)[C@@H]1O5 | inactive
